# Records with an inconclusive call do not appear. A call without a number means that no potency is given here. Activity calls are given as the source filed them. Calls follow the shape of the full dose curve.
# How the values were obtained:
# [1] = Cytotoxicity counterscreen for inhibitors of SARS-CoV-2 cell entry (AID 1645845); conditions: outcome: dose series up to 57.1 µM unless noted; also: nearly all actives have a fitted effect of over 50% in size
# How it was run: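 HEK293-ACE2 cells (Expi293F stably expressing human ACE2) seeded overnight, then compound for 1 h plus 48 h at 37C. Viability as ATP content by luminescence; normalized to wells with cells and media-only wells.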
# [2] = Primary qHTS to identify inhibitors of SARS-CoV-2 cell entry (AID 1645846); conditions: SARS-CoV-2 pseudovirus cell entry assay, luminescence; activity change, negative = inhibition: at 57.1 µM (top of the series) unless noted; also: nearly all actives have a fitted effect of over 45% in size
# How it was run: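 Inhibition of spike-mediated entry was scored in human ACE2-transfected Expi293F cells. Particles were MLV-pseudotyped with Wuhan-Hu-1 S carrying a 19-aa C-terminal deletion; signal was luciferase after two days, scaled between spike PP and fusion-protein-free PP.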
# Potency is read from the fitted curve at half-maximal effect.
smiles,measurement,setting,value
O=C(Nc1ccc(-c2ccnc(Nc3ccc(N4CCOCC4)cc3)n2)cc1)C1CCCN1 (stereo not drawn),Potency,[1],inactive
same,"activity change, negative = inhibition",[2],-3.33%
COc1cc2c(Nc3ccc(Cl)c(Cl)c3F)ncnc2cc1OCC1C[C@@H]2CN(C)C[C@@H]2C1 (stereo partly drawn),Potency,[1],31.6 µM (active)
same,Potency,[2],15.8 µM (active)
Cc1ccc(-c2nn(C(C)(C)CNC(=O)c3ccncc3)c3ncnc(N)c23)cc1,Potency,[1],inactive
[2H]c1nc(C)nc([2H])c1-c1cc(NC[C@@H](C)c2cccc3c(C(=O)NC)ccnc23)ncn1,Potency,[1],inactive
same,"activity change, negative = inhibition",[2],0.426%
C[C@@H](Oc1cc(C(=O)Nc2ccc(C(=O)N3CCN(C)CC3)cc2)nnc1N)c1c(Cl)ccc(F)c1Cl,Potency,[1],28.2 µM (active)
CNC(=O)[C@H]1O[C@@H](n2cnc3c(NCc4cccc(I)c4)nc(Cl)nc32)[C@H](O)[C@@H]1O,Potency,[1],inactive
COc1ccc(-c2cc(C(O)C3CCCCN3)c3ccccc3n2)cc1 (stereo not drawn),Potency,[1],14.1 µM (active)
same,Potency,[2],12.6 µM (active)
Nc1ncnc2c1c(COc1cccc(Cl)c1)nn2C1CCOCC1,Potency,[1],inactive
same,Potency,[2],inactive
Cn1cc(-c2c[nH]c3ncnc(N4CCOCC4)c23)cn1,Potency,[1],inactive
same,"activity change, negative = inhibition",[2],-0.441%
NC1=N[C@@]2(c3cc(NC(=O)c4ccc(F)cn4)ccc3F)COC[C@H]2CS1,Potency,[1],inactive
same,"activity change, negative = inhibition",[2],-18.7%
CC(C)[C@@H](CS(=O)(=O)C(C)C)N1C(=O)[C@@](C)(CC(=O)O)C[C@H](c2cccc(Cl)c2)[C@H]1c1ccc(Cl)cc1,Potency,[1],inactive
same,"activity change, negative = inhibition",[2],-11.9%
COc1cc(C(=O)O)ccc1NC(=O)[C@@H]1N[C@@H](CC(C)(C)C)[C@](C#N)(c2ccc(Cl)cc2F)[C@H]1c1cccc(Cl)c1F,Potency,[1],inactive
same,"activity change, negative = inhibition",[2],1.92%
N[C@@H]1CN(c2c(F)cc3c(=O)c(C(=O)O)cn([C@@H]4C[C@@H]4F)c3c2Cl)CC12CC2,Potency,[1],inactive
same,"activity change, negative = inhibition",[2],-5.2%
C[C@H](NC(=O)/C(C#N)=C/c1cccc(Br)n1)c1ccccc1,Potency,[1],28.2 µM (active)
same,Potency,[2],35.5 µM (active)
CC1(C)O[C@@H]2C[C@H]3[C@@H]4CCC5=CC(=O)C=C[C@]5(C)[C@H]4[C@@H](O)C[C@]3(C)[C@]2(C(=O)CO)O1,Potency,[1],inactive
same,"activity change, negative = inhibition",[2],4.23%
C#Cc1cccc(Nc2ncnc3cc4c(cc23)OCCOCCOCCO4)c1,Potency,[1],inactive
same,"activity change, negative = inhibition",[2],-13.8%
CC1Cc2ccccc2N1C(=O)Cc1nc(N2CCOCC2)cc(=O)[nH]1 (stereo not drawn),Potency,[1],inactive
same,"activity change, negative = inhibition",[2],-26.2%
COC(=O)/C=C/C(=O)N(O)CCCCNCc1ccc(COC(=O)Nc2cccc3ccccc23)cc1,Potency,[1],inactive
same,"activity change, negative = inhibition",[2],-27.1%
C=CCN1C[C@H](C(=O)N(CCCN(C)C)C(=O)NCC)CC2c3cccc4[nH]cc(c34)C[C@H]21 (stereo partly drawn),Potency,[1],inactive
same,"activity change, negative = inhibition",[2],-15.3%
CN1C(=O)N(c2cc(Cl)cc(Cl)c2)C(=O)[C@]12CN(Cc1cc(C(=O)O)cs1)C[C@H]2c1ccc(C#N)cc1,Potency,[1],inactive
Cc1cc(O[C@@H](CCC(F)(F)F)c2ccc(C(=O)NCCC(=O)O)cc2)cc(C)c1-c1ccc(C(C)(C)C)cc1,Potency,[1],inactive
same,"activity change, negative = inhibition",[2],-0.0119%
COC(=O)C1=C(C)NC(c2ncc(F)cc2F)=N[C@H]1c1ccc(F)cc1Cl,Potency,[1],inactive
same,Potency,[2],inactive
CC(=O)N1CCN(c2ccc(NC(=O)Cc3cnc(-c4ccnc(F)c4)c(C)c3)nc2)CC1,Potency,[1],inactive
same,"activity change, negative = inhibition",[2],0.388%
COC(=O)[C@H]1[C@@H](O)[C@@]2(O)c3c(OC)cc(O[C@@H]4O[C@@H]([C@@H](O)CO)CO[C@H]4OC)cc3O[C@@]2(c2ccc(OC)cc2)[C@@H]1c1ccccc1,Potency,[1],inactive
same,Potency,[2],inactive
Cc1ccc(NS(=O)(=O)c2ccc3c(c2)C2C=CCC2C(c2ccc(C(=O)O)cc2)N3)cc1C (stereo not drawn),Potency,[1],inactive
same,"activity change, negative = inhibition",[2],-18.7%
O=C(/C=C/c1ccc(/C=C/C(=O)Nc2ccc(C3=NCCN3)cc2)cc1)Nc1ccc(C2=NCCN2)cc1,"activity change, negative = cytotoxicity",[1],-2.26% [at 5.25 µM] (inactive)
same,"activity change, negative = inhibition",[2],-24.3% [at 5.25 µM]
Nc1nccc(-c2c(-c3ccc(F)cc3)ncn2C2CCN(Cc3ccon3)CC2)n1,Potency,[1],inactive
COc1ccc2[nH]c(C(=O)N3CCC(CC(C)(C)O)CC3)cc2c1,Potency,[1],inactive
same,Potency,[2],inactive
Nc1nccc(-c2c(-c3ccc(F)cc3)ncn2C2CCCCC2)n1,Potency,[1],inactive
same,Potency,[2],inactive
CC(=O)N[C@H]1CSSC[C@@H](C(N)=O)NC(=O)[C@H](C(C)C)NC(=O)[C@H](C)NC(=O)[C@H](Cc2cnc[nH]2)NC1=O,Potency,[1],inactive
same,Potency,[2],inactive
CN[C@@H](C)C(=O)N[C@H](C(=O)N1CCC[C@H]1c1nc(C(=O)c2ccc(F)cc2)cs1)C1CCCCC1,Potency,[1],inactive
same,"activity change, negative = inhibition",[2],-6.26%
CN(CCOc1ccc(-c2ccc3c(c2)OCO3)cc1C(C)(C)C)CC(=O)O,Potency,[1],inactive
same,"activity change, negative = inhibition",[2],-18.5%
O=c1c(-c2ccc(O)cc2)coc2c([C@@H]3O[C@H](CO)[C@@H](O)[C@H](O)[C@H]3O)c(O)ccc12,Potency,[1],inactive
same,"activity change, negative = inhibition",[2],-22.1%
CN[C@@H](C)C(=O)N[C@@H]1C(=O)N(Cc2c(C)ccc3ccccc23)c2ccc(C#N)cc2N(C(C)=O)[C@H]1C,Potency,[1],inactive
same,Potency,[2],inactive
CCn1c(=O)c2c(nc(/C=C/c3ccc(OC)c(OC)c3)n2C)n(CC)c1=O,Potency,[1],inactive
same,Potency,[2],inactive
CC(C)(C)S(=O)(=O)c1ccc2nccc(Nc3n[nH]c4ccc(F)cc34)c2c1,Potency,[1],inactive
O=C(NNc1ccccc1)c1ccncc1,Potency,[1],inactive
same,"activity change, negative = inhibition",[2],-19.4%
CC(/C=C/[C@@H]1C[C@]1(C)c1ccc2c(c1)C(C)(C)CCC2(C)C)=C\C(=O)O,Potency,[1],inactive
same,"activity change, negative = inhibition",[2],-10.9%
CC(C)(O)c1coc(S(=O)(=O)NC(=O)Nc2c3c(cc4c2CCC4)CCC3)c1,Potency,[1],inactive
same,Potency,[2],inactive
Cc1ccc(-c2ccc3ncc4c(c3n2)n(C2CCN(C(=O)[C@H](C)O)CC2)c(=O)n4C)cn1,Potency,[1],inactive
same,"activity change, negative = inhibition",[2],-95.8%
COC(=O)N1CC2(CC2)C[C@H](C(=O)NO)[C@H]1C(=O)N1CCN(c2ccccc2)CC1,Potency,[1],inactive
same,"activity change, negative = inhibition",[2],-12.3%
Clc1cccc(-c2ccc(-c3nnc(CCCc4ccc5cccnc5n4)o3)cc2)c1,Potency,[1],inactive
same,Potency,[2],inactive
OCCn1cc(-c2ccc3c(c2)CC/C3=N\O)c(-c2ccncc2)n1,Potency,[1],inactive
same,Potency,[2],inactive
C=C1[C@H](OC(=O)/C=C(\C)CC)C[C@@H](C(C)C)[C@@H]2[C@H]([C@@H](C)OC(C)=O)C(=O)C[C@@H]12,Potency,[1],inactive
same,"activity change, negative = inhibition",[2],-14.8%
COc1ccc(-c2oc3c(CC=C(C)C)c(OC4O[C@H](CO)[C@@H](O)[C@H](O)[C@H]4O)cc(O)c3c(=O)c2OC2O[C@@H](C)[C@H](O)[C@@H](O)[C@H]2O)cc1 (stereo partly drawn),Potency,[1],inactive
same,"activity change, negative = inhibition",[2],-18.5%
FC(F)(F)c1ccc(CNc2ccc(Cc3c[nH]c4ncc(Cl)cc34)cn2)cn1,Potency,[1],inactive
same,"activity change, negative = inhibition",[2],-1.72%
C=C1/C(=C/C=C2\CCCC3(C)[C@@H]([C@H](C)/C=C/C=C/C(O)(CC)CC)CC[C@@H]23)C[C@@H](O)C[C@@H]1O (stereo partly drawn),Potency,[1],inactive
same,Potency,[2],inactive
CC(C)(CNC(=O)c1cccc(-c2noc(C(F)(F)F)n2)c1)c1coc(-c2ccccc2)n1,Potency,[1],inactive
same,"activity change, negative = inhibition",[2],-6.95%
OC1CCC([C@H](O)C[C@H]2c3c(F)cccc3-c3cncn32)CC1 (stereo partly drawn),Potency,[1],inactive
same,Potency,[2],inactive
COc1cc2nccc(Oc3ccc(NC(=O)c4cn(C(C)C)c(=O)n(-c5ccc(F)cc5)c4=O)cc3F)c2cc1OC,Potency,[1],inactive
same,Potency,[2],inactive
CN1C(=O)[C@@H](NC(=O)c2n[nH]c(Cc3ccccc3)n2)COc2ccccc21,Potency,[1],inactive
same,Potency,[2],inactive
COc1c(C)cc(NC(=O)c2nn(Cc3ccc(F)cc3)c3c2CN(C(=O)c2ccc[nH]2)C[C@]3(C)C(N)=O)cc1C,Potency,[1],inactive
same,Potency,[2],inactive
N#C/C(=C(/N)Sc1ccc(N)cc1)c1ccccc1C(F)(F)F,Potency,[1],inactive
same,"activity change, negative = inhibition",[2],-16.8%
CCc1cccc2c3c([nH]c12)[C@@](CC)(CC(=O)O)OCC3,Potency,[1],inactive
same,"activity change, negative = inhibition",[2],-19.9%
N#Cc1ccc(C2CCCc3cncn32)cc1 (stereo not drawn),Potency,[1],inactive
same,"activity change, negative = inhibition",[2],-13.4% [at 27.1 µM]
O=S(=O)(NCCNC/C=C/c1ccc(Br)cc1)c1cccc2cnccc12,Potency,[1],inactive
same,"activity change, negative = inhibition",[2],-22.5%
CN(C)C(N)=NC(=N)N,outcome,[1],inactive [setting not given]
same,outcome,[2],inactive [setting not given]
Clc1cc2c(NC3CCCC3)nnc(-c3ccncc3)c2cc1Cl,Potency,[1],inactive
same,Potency,[2],inactive
O=C(NCCCNC(=O)c1ccc[nH]c1=O)c1cc(-c2ccccc2)on1,Potency,[1],inactive
same,Potency,[2],inactive
N=C1S/C(=C\c2ccc(-c3ccc4c(c3)C(=O)NC4=O)o2)C(=O)N1c1ccc(Br)cc1,Potency,[1],inactive
same,"activity change, negative = inhibition",[2],-8.86% [at 27.1 µM]
CCN(c1cc(-c2ccc(CN3CCOCC3)cc2)cc(C(=O)NCc2c(C)cc(C)[nH]c2=O)c1C)C1CCOCC1,Potency,[1],inactive
same,Potency,[2],inactive
CCOCOC[C@H](C[C@H](C)C(=O)NO)NC(=O)c1ccc(Oc2ccccc2)cc1,Potency,[1],inactive
same,"activity change, negative = inhibition",[2],-23.9%
CN(C)c1cccc(-c2c3c(=O)n(-c4ccccc4Cl)[nH]c3cc(=O)n2C)c1,Potency,[1],inactive
same,"activity change, negative = inhibition",[2],-19.6%
Cc1nnc(C(C)C)n1C1CC2CCC(C1)N2CCC(NC(=O)C1CCC(F)(F)CC1)c1ccccc1 (stereo not drawn),Potency,[1],inactive
same,"activity change, negative = inhibition",[2],-24.8%
Cc1cccc(-c2nn3c(c2-c2ccnc4ccc(C(N)=O)cc24)CCC3)n1,Potency,[1],inactive
same,"activity change, negative = inhibition",[2],-4.65%
CC(C)Oc1ccc(-c2nn([C@@H](C)c3oc4ccc(F)cc4c(=O)c3-c3cccc(F)c3)c3ncnc(N)c23)cc1F,Potency,[1],inactive
same,"activity change, negative = inhibition",[2],-16.7%
COc1ccc(S(=O)(=O)N[C@@H](CNc2nc(C)nc(N3CCC(c4ccc5c(n4)NCCC5)CC3)c2C)C(=O)O)cc1,Potency,[1],inactive
same,"activity change, negative = inhibition",[2],-3.98%
C=CC(=O)N1CCC(CNc2ncnc(N)c2-c2ccc(Oc3ccccc3)cc2)CC1,Potency,[1],inactive
same,"activity change, negative = inhibition",[2],-20.9%
Cc1nc(NC(=O)N2CCC[C@H]2C(N)=O)sc1-c1ccnc(C(C)(C)C(F)(F)F)c1,Potency,[1],inactive
same,"activity change, negative = inhibition",[2],-35.1%
COc1ccc(-c2oc3ncnc(N)c3c2-c2ccc(NC(=O)Nc3cc(C(F)(F)F)ccc3F)cc2)cc1,Potency,[1],inactive
same,"activity change, negative = inhibition",[2],0.997%
Nc1nc(F)nc2c1ncn2[C@@H]1O[C@H](COP(=O)(O)O)[C@@H](O)[C@@H]1O,Potency,[1],inactive
same,"activity change, negative = inhibition",[2],0.103%
O=C(NC[C@H](O)CN1CCc2ccccc2C1)c1ccnc(NC2CCC2)c1,Potency,[1],inactive
same,"activity change, negative = inhibition",[2],4.47%

# — PubChem BioAssay (NCATS)
